# Assay results from publication PMC4552634, “A New Set of Chemical Starting Points with Plasmodium falciparum Transmission-Blocking Potential for Antimalarial Drug Discovery” (PLoS ONE, 2015).
# The whole screen tested about 13,000 compounds, of which about 3,200 (25%) showed an effect of 50% or more. The list shows a part of the results.
# Tested on: P. falciparum stage V gametocytes
# Set-up: BacTiter-Glo ATP luminescence viability of purified stage V gametocytes in 384-well plates, per cent inhibition versus DMSO
# Details: 48 h, 5 µM; inhibitor
row,SMILES,% Inhibition [%]
1,CCc1ccccc1N1CCN(CCCC(=O)c2ccc(NC(=O)c3ccc(Cl)cc3)cc2)CC1 [TCMDC-138230],-10.32
2,Cc1cc(Nc2cccc(C(F)(F)F)c2)nc(N)n1 [TCMDC-124264],7.363
3,CN1CCN(c2ccc(-c3nc4c(C(N)=O)c(OCc5cc(Cl)cc(Cl)c5)ccc4[nH]3)cc2)CC1 [TCMDC-133563],101.6
4,N#Cc1ccc(NC(=O)NC2CCN(CCCCCNC(=O)/C=C/c3ccc(Cl)c(Cl)c3)CC2)cc1 [TCMDC-135705],-23.68
5,CCN(CC)CCN(Cc1ccc(-c2ccc(Cl)s2)cc1)C(=O)Cn1c(CCc2cccc(F)c2F)nc(=O)c2ccccc21 [TCMDC-141229],28.5
6,O=C(/C=C/c1ccccc1Cl)Nc1ccc(Br)c(OCCN2CCN(CCN3CCOCC3)CC2)c1 [TCMDC-140958],-23.86
7,CCN(CC)C(=O)C1CCN(C(C(=O)N2CCN(CC(=O)N3CCCC3)CC2)c2cc3ccccc3o2)CC1 (stereo not drawn) [TCMDC-141126],-9.75
8,N#Cc1ccc(CNCCCCCCNCc2ccc(C#N)c3ccccc23)c2ccccc12 [TCMDC-137849],40.84
9,COc1ccc(-n2ccnc2SCC(=O)Nc2cccc(C(F)(F)F)c2)c(OC)c1 [TCMDC-123545],-5.921
10,CCOc1c(Br)cc(Cl)cc1CNCCCNc1nc2ccccc2[nH]1 [TCMDC-140106],5.667
11,C#CCN(Cc1cc2c(=O)[nH]c(N)nc2cc1C)c1ccc(C(=O)N[C@@H](CCC(=O)O)C(=O)O)cc1 [TCMDC-132041],1.845
12,N#Cc1ccc2c(c1)CCN(CCC1CCC(NC(=O)/C=C/c3cnc4ccccc4c3)CC1)CC2 (stereo not drawn) [TCMDC-139662],-42.99
13,CCOC(=O)c1cc(C(=O)OC)c2ccccn12 [TCMDC-124299],4.818
14,CN(Cc1cc(C(F)(F)F)cc(C(F)(F)F)c1)C(=O)C(Cc1ccc(F)cc1)C1CCCNC1 (stereo not drawn) [TCMDC-138909],92.9
15,CN1CCC(N(Cc2ccc(-c3ccc(C(F)(F)F)cc3)nc2)C(=O)Cn2c(CCc3cccc(F)c3F)cc(=O)c3ccccc32)CC1 [TCMDC-141407],27.49
16,Cc1cc(NC(=O)NCCN2CCC(NC(=O)c3ccc(Cl)cc3)CC2)c2ccccc2n1 [TCMDC-136171],-56.82
17,COc1cc(N(Cc2ccc(F)cc2)C(=O)c2ccc(-c3ccccc3)cc2)ccc1OCCN1CCCC1 [TCMDC-140662],28.65
18,CCCCCCn1c(Sc2ccc(C#N)c([N+](=O)[O-])c2)nnc1-c1ccc(Cl)cc1 [TCMDC-135599],28.19
19,COC(=O)c1ccc2c(c1)nc(Nc1cccc(F)c1)n2CC(O)c1ccccn1 (stereo not drawn) [TCMDC-138586],-5.24
20,COc1ccc2nccc([C@@H](O)CN3CCC(NCc4ccc5cccc(O)c5n4)CC3)c2n1 [TCMDC-140748],43.79
21,Cc1cc(NS(=O)(=O)c2cccc(C(C)N3CCC(N4CCCC4)CC3)c2)ccc1C(C)C (stereo not drawn) [TCMDC-133708],8.518

row,SMILES,% Inhibition [%]
1,O=S(=O)(c1ccc(Cl)cc1Cl)N1CCCCC(c2ccc(C(F)(F)F)cc2)=N1 [TCMDC-134536],0.9055
2,O=C(NCCc1ccccc1)[C@H](Cc1ccccc1)Nc1ccnc(NCC2CCCCC2)n1 [TCMDC-134711],29.07
3,COc1cccc(C2(NC[C@@H](O)[C@H](Cc3ccccc3)NC(=O)c3ccccc3)CCCCC2)c1 [TCMDC-135740],7.84
4,COc1ccc(-c2cccc(CNC3CCN(C)CC3)c2)cc1S(=O)(=O)NCc1ccccc1 [TCMDC-132375],75.59
5,CCN1CCN(c2cc(C)c3cc(NC(=O)c4cncc(Br)c4)ccc3n2)CC1 [TCMDC-125571],-6.09
6,COc1ccc(NC(=O)CSc2nc(-c3ccccc3Cl)ns2)cc1 [TCMDC-123543],61.96
7,NC(=O)c1cccc(C(=O)Nc2cccc(-c3cccc(-c4nc5ccccc5[nH]4)c3)c2)c1 [TCMDC-132194],0.2723
8,Cc1cc(C2CCN(CCCCNC(=O)c3ccc(-c4ccc(C(F)(F)F)cc4)cc3)CC2)c(C)cc1OCCOC1CCCCO1 (stereo not drawn) [TCMDC-138802],-43.58
9,CCN(CC)CCN(Cc1ccc(-c2ccc(C(F)(F)F)cc2)cc1)C(=O)Cn1c(CCc2cc(F)cc(F)c2F)nc(=O)c2ccccc21 [TCMDC-140955],88.67
10,CCCCc1ccc(C(=O)Nc2ccc3nc(N4CCN(CC)CC4)cc(C)c3c2)cc1 [TCMDC-125578],-16.83
11,CCc1cn(C)c2c(N3CCCC3=O)cc(C(=O)N[C@@H](Cc3ccccc3)[C@H](O)CNC3CCCCC3)cc12 [TCMDC-135198],56.93
12,NC(=O)c1ccc(NC(=O)CN(Cc2ccc(Cl)cc2)S(=O)(=O)c2ccccc2)cc1 [TCMDC-124454],35.94
13,CC(C)COc1ccc(Cl)cc1Cc1ccc(-c2nc3c(F)cccc3[nH]2)o1 [TCMDC-136661],74.56
14,CCN(CCN(C)C)Cc1ccc(-c2ccc(NS(=O)(=O)c3cccc4cccnc34)cc2)cc1 [TCMDC-136600],46.29
15,Fc1ccc(Nc2ccnc3cc(I)ccc23)c(Cl)c1 [TCMDC-138387],14.07
16,CC(C)(C)c1ccc(CN2CCCCC(NC(=O)c3cc(-c4ccccc4Cl)cs3)C2)cc1 (stereo not drawn) [TCMDC-134467],-60.63
17,O=C(Nc1ccccc1O)c1ccc(S(=O)(=O)c2ccc(Cl)cc2)cc1 [TCMDC-123689],47.63
18,O=C(CCc1nc2c(cnn2-c2ccccc2)c(=O)[nH]1)NC1CCSc2ccccc21 (stereo not drawn) [TCMDC-124875],-14.45
19,COc1cccc(-c2[nH]c3ccccc3c2CN2CCC(c3c(C)cccc3C)CC2)c1 [TCMDC-141630],29.07
20,CCOc1cc(C(=O)NC2CCN(Cc3ccccc3)C2)ccc1-c1nc2ccc(Cl)cc2[nH]1 (stereo not drawn) [TCMDC-140911],-5.376
21,COc1cc2c(cc1OC)CC(NCc1ccc(-c3ccc4nc[nH]c4c3)cc1)C2 [TCMDC-133474],37.11
